In ChEMBL document CHEMBL3433997, “St. Jude Leishmania screening dataset” (2016) one finds inhibition data, which are given here for 32 molecules.

By inhibition is commonly meant the drop in the measured response relative to a control, in per cent.

Common to all, as to assay type: functional
In experiment [1] the target is Solute carrier family 2, facilitated glucose transporter member 1 (Homo sapiens) (UniProt P11166). Description: ST_JUDE_LEISH: Cytotoxicity at 2uM final concentration against transgenic Leishmania Mexicana promastigotes LmGLUT1 that are glucose transport deficient and complemented with the human glucose transporter GLUT1. Activity is measured by DNA content using SYBR green in vitro.
Sequence of Solute carrier family 2, facilitated glucose transporter member 1 (Homo sapiens) (P11166 whole entry): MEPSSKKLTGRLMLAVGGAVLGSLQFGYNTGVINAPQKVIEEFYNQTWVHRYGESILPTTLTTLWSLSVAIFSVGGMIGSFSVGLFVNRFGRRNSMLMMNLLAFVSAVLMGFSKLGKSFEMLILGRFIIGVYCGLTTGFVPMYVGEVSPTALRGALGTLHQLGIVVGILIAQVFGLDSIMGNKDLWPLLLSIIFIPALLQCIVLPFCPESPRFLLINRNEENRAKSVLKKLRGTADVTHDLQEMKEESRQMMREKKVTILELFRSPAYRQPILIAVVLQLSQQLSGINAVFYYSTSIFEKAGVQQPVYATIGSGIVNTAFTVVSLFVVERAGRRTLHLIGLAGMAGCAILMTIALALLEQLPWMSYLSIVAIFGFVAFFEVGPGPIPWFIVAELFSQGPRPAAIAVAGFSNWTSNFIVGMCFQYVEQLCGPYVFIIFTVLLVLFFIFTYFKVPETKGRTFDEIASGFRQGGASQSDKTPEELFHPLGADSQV

In experiment [2] the target is Hexose transporter 1 (Plasmodium falciparum) (UniProt O97467). Briefly: ST_JUDE_LEISH: Cytotoxicity at 2uM final concentration against transgenic Leishmania Mexicana promastigotes LmPfHT that are glucose transport deficient and complemented with the Plasmodium falciparum hexose transporter. Activity is measured by DNA content using SYBR green in vitro.
Experiment [3] has as its target Glucose transporter (Leishmania mexicana) (UniProt O61059). Briefly: ST_JUDE_LEISH: Cytotoxicity at 2uM final concentration against transgenic Leishmania Mexicana promastigotes LmGT2 that are glucose transport deficient and complemented with the L. Mexicana glucose transporter 2. Activity is measured by DNA content using SYBR green in vitro.

Values joined by “and” are separate entries in the source; they are usually repeats but may differ in a detail not shown here. Equal entries are not always repeated.

Regarding `CCCN1CCC(NCc2cn(C)nc2-c2ccc(Oc3ccccc3)cc2)CC1`, the results for the inhibition in experiment [1], in experiment [2] and in experiment [3] were 10.8%, 11% and 11.5%, respectively.

In the case of `Cc1ccc(C(=O)Nc2ccc(Nc3ccnc4cc(-c5nccs5)ccc34)cc2O)cc1`, the inhibition in experiment [1] was determined as 6.24%; in experiment [2], 3.22%; in experiment [3], 1.89%.

On to `CC(C)CCNC(=O)C1Cc2c([nH]c3ccc(Br)cc23)C2(CCN(Cc3ccccc3)CC2)N1` (stereo unspecified), for which the inhibition was found to be 104% in experiment [1], 103% in experiment [2] and 94.2% in experiment [3].

As to `N=C(N)NN=Cc1c2ccc(Cl)cc2c(Cl)c2ccc(Cl)cc12`, the figures for the inhibition in experiment [1], in experiment [2] and in experiment [3] were 83.8%, 23.8% and 61.9%, respectively.

With `N=C(N)NN=CC(=O)Nc1cc([N+](=O)[O-])cc([N+](=O)[O-])c1`, the figures for the inhibition in experiment [1], in experiment [2] and in experiment [3] were 8.23%, 7.12% and 6.66%, respectively.

In the case of `O=C(Nc1ccccc1)N(Cc1ccc(-c2cccc(CNC3CCCC3)c2)cc1)C1CCN(Cc2ccccc2)CC1`, the inhibition turned out to be 0.97% in experiment [1], 1.4% in experiment [2] and 1.42% in experiment [3].

Turning to `CCN(CC)CCCC(C)Nc1ccnc2cc(Cl)ccc12` (stereo unspecified), the inhibition is 1.44% in experiment [1], 1.5% in experiment [2] and 1.51% in experiment [3].

As for `Cc1cc(N(C)C)nc(Nc2ccc(NC(=O)c3ccc(F)cc3)cc2)n1`, the inhibition in experiment [1] was determined as 5.57%; in experiment [2], 8.06%; in experiment [3], 3.85%.

Regarding `O=C(CC1CCCCC1)NCC(NCCCNc1cc(=O)c2ccccc2[nH]1)c1cc(Br)cc(Br)c1` (stereo unspecified), the inhibition is 3.89% in experiment [1], -1.16% in experiment [2] and 2.63% in experiment [3].

`Cc1nc(-c2cccc(C(=O)NC3CCC(CCN4CCc5ccc(-c6cccnc6)cc5CC4)CC3)c2)no1` (stereo unspecified): the inhibition in experiment [1] stood at 11.5%; in experiment [2] it was 2.55%; in experiment [3], 4.24%.

On to `COc1ccc(C=CC(=O)NC(=O)c2ccccc2OC(=O)c2ccccc2)cc1OC`, for which the inhibition in experiment [1] was determined as 2.48%; in experiment [2], 2.16%; in experiment [3] it was 1.89%.

On to `COc1ccc2nccc([C@@H](O)CN3CCC(NCCOc4ccc(F)cc4[N+](=O)[O-])CC3)c2c1`, for which the inhibition in experiment [1] was -1.59%; in experiment [2], -1%; in experiment [3], 1.61%.

As to `CC(=O)Oc1c(C2CCN(CCCCNC(=O)c3ccc(-c4ccc(C#N)cc4)cc3)CC2)ccc2c1CCCC2`, the inhibition amounted to 0.47% in experiment [1], 1.16% in experiment [2] and 1.58% in experiment [3].

In the case of `Cc1ccccc1C1CCN(C2CCC(NC(=O)c3cncc(-c4ccccc4)c3)CC2)CC1` (stereo unspecified), the results for the inhibition in experiment [1], in experiment [2] and in experiment [3] were 6.15%, 6.33% and 3.53%, respectively.

`CCCCn1c(C(C)Oc2ccc(Cl)cc2Cl)nc2cc(S(N)(=O)=O)ccc21` (stereo unspecified): the inhibition in experiment [1] was -0.86%; in experiment [2], -1.81%; in experiment [3], -1.84%.

For the molecule `COc1ccccc1CCNc1nc(C)cc(N[C@@H](Cc2ccccc2)C(=O)NCc2cccc(F)c2)n1`, the inhibition is 5.91% in experiment [1], 1.53% in experiment [2] and 5.51% in experiment [3].

As for `COc1ccc(-c2ccc(NC(=O)c3cccc(Cl)c3)c(F)c2)cc1CNC(C)C`, the values for the inhibition in experiment [1], in experiment [2] and in experiment [3] were 9.29%, 7.16% and 4.55%, respectively.

Consider `CN(C)CC(=O)Nc1ccc(-c2ccc3ccnc(N)c3c2)cc1`, for which the figures for the inhibition in experiment [1], in experiment [2] and in experiment [3] were 13.7%, 24.3% and 5.49%, respectively.

As to `CC1CN(Cc2cccc(F)c2)CCN1c1ccc(NC(=O)c2cccs2)cc1` (stereo unspecified), the results for the inhibition in experiment [1], in experiment [2] and in experiment [3] were -0.87%, -1.57% and -2.09%, respectively.

`COc1ccccc1-n1ccnc1SCC(=O)Nc1cc(C(F)(F)F)ccc1Cl`: the inhibition in experiment [1] was -3.59%; in experiment [2], -0.64%; in experiment [3], -1.83%.

On to `CC(C)CN(C)c1ncnc2c1nc(-c1cncc(C#N)c1)n2CCNCc1ccccc1`, for which the inhibition in experiment [1] came to 3.34%; in experiment [2] it was 3.26%; in experiment [3], 4.39%.

For `CC1CCCN1Cc1ccc(-c2ccc3c(=O)cc(CCc4cccc(F)c4F)n(CC(=O)N(C)Cc4ccc(-c5ccc(C(F)(F)F)cc5)cc4)c3n2)cc1` (stereo unspecified), the inhibition in experiment [1] is -0.63%; in experiment [2], -4.81%; in experiment [3], 10.4%.

With `CCCCCc1ccc(NC(=O)Nc2ccc(Cn3ncc(N4CCCNCC4)c(Cl)c3=O)cc2)cc1`, the inhibition in experiment [1] is -1.1%; in experiment [2] it was -1.27%; in experiment [3] it was 0.47%.

Regarding `O=C(c1ccc(F)c2ccccc12)N1CCc2cc3nccc(N4CCN5CCC[C@H]5C4)c3cc21`, the results for the inhibition in experiment [1], in experiment [2] and in experiment [3] were 3.66%, 1.16% and 0.27%, respectively.

Consider `O=C(COc1ccc(Cl)c(Cl)c1)NCCCCCN1CCCN(C(=O)Nc2ccc(Cl)c(Cl)c2)CC1`, for which the inhibition turned out to be 4.35% in experiment [1], 3.1% in experiment [2] and 2.27% in experiment [3].

As to `CC(C)CNCc1cccc(-c2ccc(CNc3ccc4ncccc4c3)cc2)c1`, the results for the inhibition in experiment [1], in experiment [2] and in experiment [3] were 1.45%, 1.19% and -0.62%, respectively.

For the molecule `CCN(CC)CCc1ccc2c(=O)cc(CCc3cccc(F)c3F)n(CC(=O)N(C)Cc3ccc(-c4ccc(C(F)(F)F)cc4)cc3)c2c1`, the inhibition was found to be 5.18% in experiment [1], 5.23% in experiment [2] and 3.78% in experiment [3].

Consider `CN1CCN=C1c1ccc(NC(=O)Nc2ccc(C3=NCCN3C)cc2)cc1`, for which the inhibition stood at 13% in experiment [1], 7.37% in experiment [2] and 5.87% in experiment [3].

As for `Oc1cccc(-c2nc3cc(C4=NC5CCCCC5N4)ccc3[nH]2)c1` (stereo unspecified), the inhibition in experiment [1] was 3.58% and 0.07%; in experiment [2] it was 3.97% and -1.13%; in experiment [3] it was 2.39% and 0.63%.

In the case of `CC(C)N1CCN(C(CN2CCN(CCCOc3ccccc3-c3ccccc3)CC2)c2ccc(F)cc2)CC1` (stereo unspecified), the inhibition worked out at 6.32% in experiment [1], 5.02% in experiment [2] and 5.95% in experiment [3].

For `CCC(C)OC(=O)C1=C(C)NC2=C(C(=O)CC(c3ccc(OC)c(OC)c3)C2)C1c1cccc(O)c1` (stereo unspecified), the inhibition in experiment [1] came out at 4.07%; in experiment [2] it was 0.16%; in experiment [3] it was 1.16%.

Take `O=S(=O)(NCCN1CCCC1)c1cccc(-c2ccc(CNCc3ccsc3)cc2)c1`: the inhibition in experiment [1] turned out to be 2.71%; in experiment [2], 1.13%; in experiment [3], 3.02%.
